Assay in all cases: DAPPL (digital affinity profiling via proximity ligation, sequencing); 10 mM Tris-HCl pH 7.5, 50 mM NaCl, 1 mM DTT, 4% glycerol, room temperature, 30 min; GST-TFs on glutathione beads, 16-mer random dsDNA library, 0.1% formaldehyde crosslink after washing; high values mean tight binding
Conditions in all cases: protein: recombinant; tags: N-terminal GST; dsDNA, one strand shown

For one experiment, the target named is T1, FLI1 (Homo sapiens, UniProt Q01543 1-452).
T1 sequence: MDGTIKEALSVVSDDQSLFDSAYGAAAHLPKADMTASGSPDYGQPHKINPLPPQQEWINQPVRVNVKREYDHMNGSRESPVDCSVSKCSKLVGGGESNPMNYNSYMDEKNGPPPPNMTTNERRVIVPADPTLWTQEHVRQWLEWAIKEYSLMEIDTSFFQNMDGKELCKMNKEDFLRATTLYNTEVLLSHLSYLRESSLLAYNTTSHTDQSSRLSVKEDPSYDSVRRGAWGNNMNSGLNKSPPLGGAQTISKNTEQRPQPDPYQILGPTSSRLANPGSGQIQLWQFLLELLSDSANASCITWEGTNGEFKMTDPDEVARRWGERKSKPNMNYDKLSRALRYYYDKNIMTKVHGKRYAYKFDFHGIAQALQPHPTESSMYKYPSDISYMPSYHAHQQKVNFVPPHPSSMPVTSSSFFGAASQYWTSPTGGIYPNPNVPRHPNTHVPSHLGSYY
An outline of the steps: (§1)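 GST fusions of human transcription factors were expressed in yeast and captured with glutathione beads. Once given DNA barcodes and pooled alongside a tag-only sample, they were incubated for 30 min at room temperature with 200 nmole of a random double-stranded 16-mer DNA library in Tris/NaCl/DTT/glycerol buffer, then washed, crosslinked (0.1% formaldehyde), proximity-ligated, PCR-amplified and sequenced on an Illumina NextSeq500. The binding signal of each hexamer is its read frequency for a factor divided by its frequency for the tag-only sample.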

Another experiment has as its target T2, ELK1 (Homo sapiens, UniProt P19419 1-428).
T2 sequence: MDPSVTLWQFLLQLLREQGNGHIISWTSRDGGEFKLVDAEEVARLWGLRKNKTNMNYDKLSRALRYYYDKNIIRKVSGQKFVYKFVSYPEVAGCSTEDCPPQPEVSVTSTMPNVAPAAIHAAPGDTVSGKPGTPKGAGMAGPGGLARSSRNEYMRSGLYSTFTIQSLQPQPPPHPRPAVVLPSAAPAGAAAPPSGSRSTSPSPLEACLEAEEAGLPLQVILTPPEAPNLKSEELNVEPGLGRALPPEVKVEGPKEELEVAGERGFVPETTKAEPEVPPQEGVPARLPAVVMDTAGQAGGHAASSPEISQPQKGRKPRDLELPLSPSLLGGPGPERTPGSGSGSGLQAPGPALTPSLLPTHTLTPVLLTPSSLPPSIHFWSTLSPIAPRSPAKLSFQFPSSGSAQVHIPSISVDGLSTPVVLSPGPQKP
An outline of the steps:
as §1

Another experiment deals with T3, GABPA (Homo sapiens, UniProt Q06546 1-454).
T3 sequence: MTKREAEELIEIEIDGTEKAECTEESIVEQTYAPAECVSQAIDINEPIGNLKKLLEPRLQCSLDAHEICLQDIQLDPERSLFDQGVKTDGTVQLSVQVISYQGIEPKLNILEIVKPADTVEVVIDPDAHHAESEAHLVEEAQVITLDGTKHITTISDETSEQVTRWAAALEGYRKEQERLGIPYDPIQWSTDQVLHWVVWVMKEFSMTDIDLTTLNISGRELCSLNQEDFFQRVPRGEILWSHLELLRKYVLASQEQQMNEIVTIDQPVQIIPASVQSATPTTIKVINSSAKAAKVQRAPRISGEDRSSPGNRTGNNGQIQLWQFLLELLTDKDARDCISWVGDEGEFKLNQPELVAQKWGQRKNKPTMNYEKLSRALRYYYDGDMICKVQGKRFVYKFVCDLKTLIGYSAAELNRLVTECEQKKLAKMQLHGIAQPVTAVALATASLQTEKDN
An outline of the steps:
as §1

Another experiment deals with T4, ERG (Homo sapiens, UniProt P11308 1-479).
T4 sequence: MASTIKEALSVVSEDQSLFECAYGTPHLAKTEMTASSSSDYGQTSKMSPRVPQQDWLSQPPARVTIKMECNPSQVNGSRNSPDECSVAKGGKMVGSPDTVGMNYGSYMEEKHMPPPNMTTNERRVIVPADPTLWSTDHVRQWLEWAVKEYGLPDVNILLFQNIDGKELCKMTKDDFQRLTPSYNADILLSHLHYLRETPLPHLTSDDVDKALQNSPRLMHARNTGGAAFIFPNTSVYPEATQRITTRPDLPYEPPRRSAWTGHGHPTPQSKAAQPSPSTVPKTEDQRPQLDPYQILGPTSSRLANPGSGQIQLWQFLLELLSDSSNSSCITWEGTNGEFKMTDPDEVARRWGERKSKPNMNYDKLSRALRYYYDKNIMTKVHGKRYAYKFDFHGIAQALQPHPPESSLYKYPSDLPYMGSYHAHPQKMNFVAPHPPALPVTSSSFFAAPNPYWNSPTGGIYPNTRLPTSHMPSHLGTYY
An outline of the steps:
as §1

A further experiment has as its target ELF1 (Homo sapiens, UniProt P32519 1-619). An outline of the steps: as §1
In the next experiment the target is T5, EHF (Homo sapiens, UniProt Q9NZC4 1-300).
T5 sequence: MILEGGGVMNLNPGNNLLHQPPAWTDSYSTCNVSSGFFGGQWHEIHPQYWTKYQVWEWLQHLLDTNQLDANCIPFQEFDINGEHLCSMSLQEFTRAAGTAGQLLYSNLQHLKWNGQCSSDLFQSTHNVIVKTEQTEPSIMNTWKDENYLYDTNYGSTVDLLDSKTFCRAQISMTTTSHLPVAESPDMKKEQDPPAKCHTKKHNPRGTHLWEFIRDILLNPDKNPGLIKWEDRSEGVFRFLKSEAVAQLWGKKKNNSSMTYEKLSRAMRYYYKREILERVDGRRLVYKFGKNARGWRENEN
An outline of the steps: as §1

The next experiment addresses SPI1 (Homo sapiens, UniProt P17947 1-270). An outline of the steps: as §1
A further experiment addresses SPIB (Homo sapiens, UniProt Q01892 1-262). The method, boiled down:
as §1

Another experiment has as its target T6, ELK3 (Homo sapiens, UniProt P41970 1-407).
T6 sequence: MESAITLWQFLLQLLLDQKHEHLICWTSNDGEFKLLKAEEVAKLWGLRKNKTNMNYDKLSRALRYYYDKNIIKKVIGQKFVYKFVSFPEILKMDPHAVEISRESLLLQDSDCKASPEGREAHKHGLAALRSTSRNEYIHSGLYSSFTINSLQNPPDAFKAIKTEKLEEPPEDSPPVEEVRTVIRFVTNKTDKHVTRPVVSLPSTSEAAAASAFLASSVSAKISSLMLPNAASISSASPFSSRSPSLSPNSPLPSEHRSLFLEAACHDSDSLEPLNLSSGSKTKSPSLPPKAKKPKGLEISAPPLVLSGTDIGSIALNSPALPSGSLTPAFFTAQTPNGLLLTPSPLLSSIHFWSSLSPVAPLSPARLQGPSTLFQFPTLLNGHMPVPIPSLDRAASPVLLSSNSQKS
The method, boiled down:
as §1

Sequence of SPIB (Q01892 whole entry): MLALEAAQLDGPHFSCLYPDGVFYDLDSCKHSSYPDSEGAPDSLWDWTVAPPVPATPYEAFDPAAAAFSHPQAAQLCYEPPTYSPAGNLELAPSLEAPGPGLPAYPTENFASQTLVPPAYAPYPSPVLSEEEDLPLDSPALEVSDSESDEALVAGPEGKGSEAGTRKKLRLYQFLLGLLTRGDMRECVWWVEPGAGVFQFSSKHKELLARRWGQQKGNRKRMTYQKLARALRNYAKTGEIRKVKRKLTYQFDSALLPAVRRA
Sequence of ELF1 (P32519 whole entry): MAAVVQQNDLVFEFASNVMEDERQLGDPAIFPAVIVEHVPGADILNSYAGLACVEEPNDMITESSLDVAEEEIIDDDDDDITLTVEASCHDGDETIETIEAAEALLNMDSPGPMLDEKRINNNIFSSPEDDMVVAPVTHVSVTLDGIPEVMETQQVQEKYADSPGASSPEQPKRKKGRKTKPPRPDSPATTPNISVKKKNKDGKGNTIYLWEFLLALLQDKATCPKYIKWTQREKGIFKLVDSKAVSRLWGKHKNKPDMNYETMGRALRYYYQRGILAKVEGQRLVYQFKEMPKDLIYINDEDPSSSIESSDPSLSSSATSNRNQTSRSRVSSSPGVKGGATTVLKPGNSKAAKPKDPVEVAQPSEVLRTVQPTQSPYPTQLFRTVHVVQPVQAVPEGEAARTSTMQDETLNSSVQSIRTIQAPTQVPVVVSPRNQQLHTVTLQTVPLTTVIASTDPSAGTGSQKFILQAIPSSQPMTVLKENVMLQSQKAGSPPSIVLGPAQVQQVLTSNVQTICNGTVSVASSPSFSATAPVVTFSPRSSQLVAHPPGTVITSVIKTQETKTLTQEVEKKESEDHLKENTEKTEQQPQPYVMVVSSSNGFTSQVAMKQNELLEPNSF

GAACTC: the binding signal was 1.28 fold enrichment (6-mer frequency, TF over GST control) with FLI1; 1.22 fold enrichment (6-mer frequency, TF over GST control) with ELK1; 1.31 fold enrichment (6-mer frequency, TF over GST control) with GABPA; 1.26 fold enrichment (6-mer frequency, TF over GST control) in the experiment with ERG; 1.29 fold enrichment (6-mer frequency, TF over GST control) with ELF1; 1.28 fold enrichment (6-mer frequency, TF over GST control) in the experiment with EHF. Further, the binding signal in the experiment with SPI1 was 1.39 fold enrichment (6-mer frequency, TF over GST control); with SPIB, 1.28 fold enrichment (6-mer frequency, TF over GST control); in the experiment with ELK3 it was 1.33 fold enrichment (6-mer frequency, TF over GST control).

With TTCTTT, the binding signal in the experiment with FLI1 was 1.18 fold enrichment (6-mer frequency, TF over GST control); with ELK1, 1.13 fold enrichment (6-mer frequency, TF over GST control); with GABPA, 1.21 fold enrichment (6-mer frequency, TF over GST control); in the experiment with ERG, 1.27 fold enrichment (6-mer frequency, TF over GST control); in the experiment with ELF1 it was 1.35 fold enrichment (6-mer frequency, TF over GST control); with EHF it was 1.11 fold enrichment (6-mer frequency, TF over GST control). The binding signal was 1.23 fold enrichment (6-mer frequency, TF over GST control) in the experiment with SPI1; 1.21 fold enrichment (6-mer frequency, TF over GST control) with SPIB; 1.17 fold enrichment (6-mer frequency, TF over GST control) in the experiment with ELK3.

With TGTGCT, the binding signal with FLI1 was 1.13 fold enrichment (6-mer frequency, TF over GST control); with ELK1, 1.23 fold enrichment (6-mer frequency, TF over GST control); in the experiment with GABPA, 1.24 fold enrichment (6-mer frequency, TF over GST control); with ERG it was 1.23 fold enrichment (6-mer frequency, TF over GST control); in the experiment with ELF1, 1.2 fold enrichment (6-mer frequency, TF over GST control); in the experiment with EHF, 1.11 fold enrichment (6-mer frequency, TF over GST control). Besides, the binding signal was 1.24 fold enrichment (6-mer frequency, TF over GST control) with SPI1; 1.14 fold enrichment (6-mer frequency, TF over GST control) with SPIB; 1.16 fold enrichment (6-mer frequency, TF over GST control) with ELK3.

Take AATCTC: the binding signal with FLI1 was 1.26 fold enrichment (6-mer frequency, TF over GST control); with ELK1, 1.21 fold enrichment (6-mer frequency, TF over GST control); in the experiment with GABPA, 1.28 fold enrichment (6-mer frequency, TF over GST control); with ERG it was 1.19 fold enrichment (6-mer frequency, TF over GST control); in the experiment with ELF1, 1.16 fold enrichment (6-mer frequency, TF over GST control); in the experiment with EHF it was 1.27 fold enrichment (6-mer frequency, TF over GST control). In addition, the binding signal with SPI1 was 1.16 fold enrichment (6-mer frequency, TF over GST control); in the experiment with SPIB it was 1.2 fold enrichment (6-mer frequency, TF over GST control); with ELK3, 1.15 fold enrichment (6-mer frequency, TF over GST control).

In the case of GTCTCC, the binding signal in the experiment with FLI1 is 1.45 fold enrichment (6-mer frequency, TF over GST control); with ELK1, 1.5 fold enrichment (6-mer frequency, TF over GST control); in the experiment with GABPA it was 1.52 fold enrichment (6-mer frequency, TF over GST control); in the experiment with ERG it was 1.26 fold enrichment (6-mer frequency, TF over GST control); with ELF1, 1.39 fold enrichment (6-mer frequency, TF over GST control); in the experiment with EHF, 1.4 fold enrichment (6-mer frequency, TF over GST control). Further, the binding signal with SPI1 is 1.52 fold enrichment (6-mer frequency, TF over GST control); with SPIB, 1.43 fold enrichment (6-mer frequency, TF over GST control); in the experiment with ELK3 it was 1.56 fold enrichment (6-mer frequency, TF over GST control).

As to AACTCG, the binding signal with FLI1 was 1.41 fold enrichment (6-mer frequency, TF over GST control); in the experiment with ELK1, 1.33 fold enrichment (6-mer frequency, TF over GST control); in the experiment with GABPA, 1.4 fold enrichment (6-mer frequency, TF over GST control); with ERG, 1.32 fold enrichment (6-mer frequency, TF over GST control); in the experiment with ELF1 it was 1.39 fold enrichment (6-mer frequency, TF over GST control); with EHF, 1.28 fold enrichment (6-mer frequency, TF over GST control). Besides, the binding signal with SPI1 is 1.4 fold enrichment (6-mer frequency, TF over GST control); with SPIB, 1.37 fold enrichment (6-mer frequency, TF over GST control); with ELK3 it was 1.24 fold enrichment (6-mer frequency, TF over GST control).

Take CTTGGA: the binding signal with FLI1 is 1.28 fold enrichment (6-mer frequency, TF over GST control); with ELK1 it was 1.15 fold enrichment (6-mer frequency, TF over GST control); with GABPA, 1.16 fold enrichment (6-mer frequency, TF over GST control); with ERG, 1.17 fold enrichment (6-mer frequency, TF over GST control); with ELF1, 1.27 fold enrichment (6-mer frequency, TF over GST control); in the experiment with EHF it was 1.13 fold enrichment (6-mer frequency, TF over GST control). Further, the binding signal in the experiment with SPI1 was 1.14 fold enrichment (6-mer frequency, TF over GST control); with SPIB it was 1.2 fold enrichment (6-mer frequency, TF over GST control); in the experiment with ELK3, 1.17 fold enrichment (6-mer frequency, TF over GST control).

These data come from paper PMC7862700, “An all-to-all approach to the identification of sequence-specific readers for epigenetic DNA modifications on cytosine”.
